Screens (PubChem)
TSHR antag: Antagonists of the Thyroid Stimulating Hormone Receptor: HTS campaign. AID 504810, 2011. Thyrotropin receptor (Homo sapiens), P16473. TSHR-expressing cells, TSH-stimulated cAMP HTRF, 2 h; stronger effect = lower value. activity change, negative = inhibition, % at 11.5 µM. hit rate 0.2% among 330,000;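 active = activity change below a set negative limit, meaning inhibition stronger than a set level, cut at about -70% in these data; inconclusive = activity change between two set negative limits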; also: % is scaled to controls: 0 for no effect and ±100 for the full control effect
Target sequence (P16473 whole entry, looked up): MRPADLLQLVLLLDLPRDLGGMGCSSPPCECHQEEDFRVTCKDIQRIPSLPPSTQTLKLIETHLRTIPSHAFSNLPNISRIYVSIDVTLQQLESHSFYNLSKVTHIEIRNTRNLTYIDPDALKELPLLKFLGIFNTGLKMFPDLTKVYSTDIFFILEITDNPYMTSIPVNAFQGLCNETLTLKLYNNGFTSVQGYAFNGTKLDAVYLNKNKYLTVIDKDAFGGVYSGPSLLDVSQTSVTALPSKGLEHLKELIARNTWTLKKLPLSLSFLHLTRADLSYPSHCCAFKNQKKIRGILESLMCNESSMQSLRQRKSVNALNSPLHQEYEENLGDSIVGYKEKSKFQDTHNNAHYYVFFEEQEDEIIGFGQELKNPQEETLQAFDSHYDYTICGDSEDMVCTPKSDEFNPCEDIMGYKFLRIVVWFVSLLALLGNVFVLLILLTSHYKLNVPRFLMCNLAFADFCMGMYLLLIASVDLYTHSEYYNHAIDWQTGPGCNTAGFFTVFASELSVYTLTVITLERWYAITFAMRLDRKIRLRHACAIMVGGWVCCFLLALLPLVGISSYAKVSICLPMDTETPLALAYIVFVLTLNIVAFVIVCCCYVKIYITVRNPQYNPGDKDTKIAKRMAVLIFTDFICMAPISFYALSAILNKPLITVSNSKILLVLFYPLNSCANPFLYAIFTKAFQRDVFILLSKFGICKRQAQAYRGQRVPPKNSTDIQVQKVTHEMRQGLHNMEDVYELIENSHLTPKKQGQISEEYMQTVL
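Inhibition of cAMP made by TSHR-expressing cells under TSH stimulation (4nM final, EC80; 2 h, 37 deg C) is quantified with a one-step lysis HTRF kit, anti-cAMP cryptate versus cAMP-d2.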
a7 integrin act: qHTS for Activators of Integrin-Mediated Alleviation for Muscular Dystrophy; alpha7betagal myoblasts, beta-gal FDG fluorescence, 48 h; hit rate 0.064% among 350,000; Potency, µM (top dose mostly 38.3 µM), without a hit: at the highest dose activation, most hits filed as activators;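 also: potency is read from the fitted curve at half-maximal effect; 100% = response of the positive control SU9516; nearly all actives have a fitted effect of over 60% in size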
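alpha7betagal+/- myoblasts (passage 13, 250/well) treated 48 h at 37C with compounds at 1:260 dilution of DMSO stock. Lysed, then beta-galactosidase activity read as FDG fluorescence (ex 480/em 540) after 30 min, with pre-read for autofluorescence.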
TCR activator: Activators of T cell receptors: qHTS campaign. primary human leukocytes, anti-CD3, IL-2 HTRF, 48 h. Potency, µM (series often up to 9.22 µM), for inactives: at the top dose activation of IL-2 secretion, actives largely listed as activators. 330,000 tested, under 10 active; also: % of control where 0% means no effect
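TCR engagement came from a-CD3 beads alone, with compounds added to primary human leukocytes for 48 hr. Secreted IL-2 bridged europium cryptate- and d2-labelled anti-IL-2 antibodies, giving FRET emission at 665nm after 320nm excitation.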
CBFb-RUNX1 inh: qHTS Assay for Compounds Blocking the Interaction Between CBF-beta and RUNX1 for the Treatment of Acute Myeloid Leukemia. AlphaScreen CBFb-His/RUNX1-biotin binding, biochemical. Potency, µM (top dose mostly 59.8 µM), for the others: at the highest dose activity, negative = inhibition, hits mostly inhibitors. 230,000 tested, under 10 active; also: % of control where 0% means no effect
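Inhibition was taken as any reduction in AlphaScreen signal from the CBF-beta–RUNX1 pair (His and biotin tags, 30 nM each), measured after compound (15 min) and bead (90 min) incubations at room temperature.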
TSG101-PTAP inh: qHTS Assay for Iinhibitors of HIV-1 Budding by Blocking the Interaction of PTAP/TSG101. Tumor susceptibility gene 101 protein (Homo sapiens), Q99816. Fluorescence polarization, FITC-PTAP peptide / Tsg101 binding. Potency, µM (top dose mostly 115 µM), inactives show top-dose activity change, negative = inhibition, hits mostly inhibitors. 340,000 tested, under 10 active; active = well fitted inhibition curve with a large enough effect in the main read-out, with a control signal flat, not every such curve was filed as active; inconclusive = small, poorly fitted or top-dose-only effect, or effect the other way, or a change in a side signal; inactive = no such curve, though single readings can be large or run the other way; also: potency is read from the fitted curve at half-maximal effect; % of control where 0% means no effect
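Compounds were pin-transferred onto Tsg101 binding domain (10 uM final) in HEPES pH 7.5 buffer, then FITC-PTAP peptide was added at 50 nM final. After 20 min at RT, polarization reported peptide displacement across a qHTS concentration series.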
MBNL1-CUG inh: qHTS Assay for Inhibitors of MBNL1-poly(CUG) RNA binding; TR-FRET MBNL1-His/biotin-(CUG)12 binding, 665/545 ratio; hit rate 0.036% among 280,000; Muscleblind-like protein 1 (Homo sapiens), Q9NR56; Potency, µM (highest dose often 57.5 µM), for the others: at the top dose activity change, negative = inhibition, actives largely listed as inhibitors; active = well fitted inhibition curve with a large enough effect in the signal ratio, with a control signal flat, not every such curve was filed as active; inconclusive = small, poorly fitted or top-dose-only effect, or effect the other way, or a change in a side signal; inactive = no such curve, though single readings can be large or run the other way; the % refers to the signal ratio; also: potency is read from the fitted curve at half-maximal effect; % is scaled to controls: 0 for no effect and ±100 for the full control effect
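His-tagged MBNL1 binding to biotinylated (CUG)12 RNA was measured by TR-FRET using terbium anti-His antibody (0.055 ng/ul final) and streptavidin-XL665 (5 nM final). Compounds were titrated 92 nM to 58 uM; 60 min at room temperature.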
Starred values were filed as active, the others as inactive; ! = not active in a repeat; [ ] = dose if it differs, or a comment. In the library only some 0.26% were active in any assay of this set; here they are far more common. Unless noted, calls follow the shape of the dose curve; as a rule, active = well fitted curve in the direction sought with a large enough effect; inconclusive = small, poorly fitted or top-dose-only effect, or another doubt; inactive = no such curve, though single readings can be large; an effect the other way counts as inactive or inconclusive.

Screening C[C@H]1O[C@@H](OC2CC[C@]3(C=O)[C@H]4CC[C@]5(C)[C@@H](C6=CC(=O)OC6)CC[C@]5(O)[C@@H]4CC[C@]3(O)C2)CC2OC(C)(C)OC21 (stereo partly specified) returned TSHR antag -73.7*, a7 integrin act -13.0%, TCR activator 0.7%, TSG101-PTAP inh -2.4% and MBNL1-CUG inh 2.9%.
`O=S(=O)(Cl)c1ccccc1` gave CBFb-RUNX1 inh 27.7%[21.7 µM].
`C[C@]12CC[C@H]3[C@@H](CC[C@]4(O)C[C@@H](O)CC[C@]34C=O)[C@@]1(O)CC[C@@H]2C1=CC(=O)OC1` gave TSHR antag -72.0*, TCR activator -0.7% and TSG101-PTAP inh 0.3%.
For CCCCN=C[C@]12CCC(O)CC1(O)CCC1[C@@H]2CC[C@]2(C)[C@H](C3C=CC(=O)O3)CCC12O (stereo partly specified) the results were TSHR antag -70.3*, a7 integrin act inconclusive, TCR activator 3.7%, TSG101-PTAP inh 0.1% and MBNL1-CUG inh -0.5%.
For [N-]=[N+]=[N-] the results were CBFb-RUNX1 inh 5.3%[21.7 µM].
For O=[N+]([O-])/C=C/c1ccccc1 the results were CBFb-RUNX1 inh -2.6%[21.7 µM].
`Cn1c(N)c(Sc2ccccc2[N+](=O)[O-])c(=O)n(C)c1=O` gave TSHR antag -111.6*, a7 integrin act 8.8%, TCR activator 3.7%, TSG101-PTAP inh -10.4% and MBNL1-CUG inh inconclusive.
Screening COC(=O)C1=C(c2ccc(-c3ccccc3)c(F)c2)C[C@@H]2CC[C@H]1N2C(=O)NC(C)C returned TSHR antag -93.2*, a7 integrin act 5.0%, TCR activator -4.0% and TSG101-PTAP inh -1.0%.
For CC(=O)OC1C[C@@]2(C)C(c3ccoc3)C[C@H]3O[C@@]32[C@@]2(C)C(=O)C(O)=C3C(C)(C)C(=O)C=C[C@]3(C)C12 (stereo partly specified) the results were CBFb-RUNX1 inh 3.9%.
Screening COC(=O)C1=C(c2ccc(-c3ccccc3)c(F)c2)C[C@@H]2CC[C@H]1N2C(=O)NC1CC1 returned TSHR antag -41.1, a7 integrin act -6.2%, TCR activator -4.2% and TSG101-PTAP inh -0.7%.
Screening O=C(O)c1cc(Cl)ccc1Cl returned CBFb-RUNX1 inh 2.9%[21.7 µM].
For O=C1SC(Cc2ccccc2)C(=O)N1c1ccccc1 (stereo unspecified) the results were TSHR antag -7.6, a7 integrin act 7.94µM*, TCR activator -1.5%, CBFb-RUNX1 inh 27.5%, TSG101-PTAP inh -0.2% and MBNL1-CUG inh -7.6%.
COc1cc(C(C)=O)ccc1OC(=O)N(C)c1ccccc1 was read as TSHR antag -121.9*, a7 integrin act inconclusive, TSG101-PTAP inh -4.5% and MBNL1-CUG inh -12.1%.
CCCC[N+](=O)[O-] was read as CBFb-RUNX1 inh -4.6%[21.7 µM].
C=C1C([C@@H](O)C[C@H](C)C2O[C@@]3(CCCCO3)CC[C@H]2C)OC2CC[C@@]3(CC[C@@H](/C=C/[C@@H](C)C4CC(C)=C[C@]5(O4)O[C@H](C[C@@](C)(O)C(=O)O)CCC5O)O3)OC2[C@@H]1O (stereo partly specified) was read as CBFb-RUNX1 inh -25.7%.
For CCCCCCCC/C=C\CCCCCCCC(=O)OC[C@@H](COP(O)(O)=S)OC the results were CBFb-RUNX1 inh -22.3%.
Screening COC(=O)C1=C(c2ccc(-c3ccccc3)c(F)c2)C[C@@H]2CC[C@H]1N2C(=O)NCc1ccco1 returned TSHR antag -82.5*, a7 integrin act 5.5%, TCR activator -2.3% and TSG101-PTAP inh 0.8%.
`O=C(Nc1ccc(Cl)cc1)Nc1ccc(Cl)c(Cl)c1` gave TSHR antag -73.8*, a7 integrin act -38.2%, TCR activator 0.2% and TSG101-PTAP inh -1.4%.
`Cc1cc2c(C(C)C)c(O)c(O)c(C=O)c2c(O)c1-c1c(C)cc2c(C(C)C)c(O)c(O)c(C=O)c2c1O` gave TSHR antag -79.7*!, CBFb-RUNX1 inh inconclusive and MBNL1-CUG inh inconclusive.
Oc1cccc(Cl)c1 was read as CBFb-RUNX1 inh 7.4%[21.7 µM].
O=[N+]([O-])c1ccc(N2CC2)c([N+](=O)[O-])c1 was read as a7 integrin act 2.0%, TCR activator 0.9% and TSG101-PTAP inh -2.2%.
For O=[N+]([O-])c1ccc(Sc2nc3ccccc3o2)c([N+](=O)[O-])c1 the results were TSHR antag -71.1*, a7 integrin act -56.4%, CBFb-RUNX1 inh -5.0% and MBNL1-CUG inh inconclusive.
Screening C=C1C(O)[C@@H]2O[C@]3(CC[C@H](/C=C/C(C)[C@@H]4CC(C)=CC5(O[C@H](C[C@@](C)(O)C(=O)O)CCC5O)O4)O3)CC[C@H]2O[C@@H]1C(O)CC(C)[C@H]1OC2(CCCCO2)CCC1C (stereo partly specified) returned TSHR antag -77.6*, a7 integrin act inconclusive, TCR activator -2.3% and TSG101-PTAP inh -6.3%.
CC12CCC3C(CCC4(O)CC(O)CCC34C=NO)C1(O)CCC2C1=COC(=O)C1 (stereo unspecified) was read as a7 integrin act 12.4%, TCR activator -19.2% and TSG101-PTAP inh -0.9%.
Screening CC(=O)[O-].CC(=O)[O-].CC(=O)[O-].[Cr+3] returned CBFb-RUNX1 inh 14.1%[21.7 µM].
For Cc1ccccc1S(=O)(=O)N(C)C[C@@H]1OCc2ccccc2-c2c(n(C)c3ccccc23)C(=O)N([C@H](C)CO)C[C@@H]1C the results were a7 integrin act -59.4%.
Screening O=C(O)CBr returned CBFb-RUNX1 inh 11.7%[21.7 µM].
Screening CC/C(=C\C=C\[C@@H]1C=C[C@@H]2CCC[C@H]2[C@@H]1C(=O)c1ccc[nH]1)[C@@H]1O[C@@H]([C@@H](C)C(=O)O)CC[C@@H]1C returned TSHR antag -72.2*, a7 integrin act -72.0%, TCR activator 5.6%[46.1 µM], CBFb-RUNX1 inh -17.0%, TSG101-PTAP inh -18.3% and MBNL1-CUG inh 5.9%.
